Rows were chosen to be rich in hits. Some 21% of all compounds tested hit in one or more screens of this group.
Pf growth 96h: P. falciparum growth inhibition at 96 hours; P. falciparum luciferase reporter growth, 96 h; Potency, µM (highest dose often 28.7 µM), for inactives: at the top dose activity change, negative = inhibition, most hits filed as inhibitors; 320,000 tested, 6.9% active; AID 504834; note: potency is the fitted concentration of half-maximal effect; % is set by controls: 0 for no effect and ±100 for the full control effect
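Delayed-death screen, second-generation endpoint: infected erythrocytes, 2% hematocrit, 0.05% parasitemia final; 96 hours at 37 C, 5% CO2; luciferase detection reagent; luminescence decrease equals reduced growth.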
SARS PLpro yeast: blocks SARS-CoV papain-like protease in a yeast assay; S. cerevisiae expressing SARS-CoV PLpro, growth rescue; Potency, µM (doses to about 32.9 µM), for inactives: top-dose activity, positive = growth rescue, usual class: activators; 330,000 tested, 0.19% active; AID 485353; calls by dose curve; note: potency is the fitted concentration of half-maximal effect; 0% is about no effect; nearly all actives have a fitted effect of over 55% in size
NS1 function inh: influenza NS1 inhibition; Potency, µM (top dose mostly 46.1 µM), for inactives: top-dose activity, positive = more growth; 270,000 tested, 0.4% active; AID 2326; calls by dose curve; note: potency is the fitted concentration of half-maximal effect; actives are rising curves; nearly all actives have a fitted effect of over 50% in size
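Compounds were scored for reversing the slow growth caused by influenza A NS1 in S. cerevisiae, measured by optical density at 600 nm. Assay medium contained 2% galactose at pH 6.0; NS1-free yeast of the same strain were the positive control.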
Pf growth 48h: inhibits P. falciparum growth in the first generation, 48 h; Potency, µM (top dose mostly 28.7 µM), without a hit: at the top dose activity change, negative = inhibition, hits mostly inhibitors; 310,000 tested, 5.9% active; P. falciparum luciferase growth in erythrocytes, 48 h; note: potency is the fitted concentration of half-maximal effect; % is set by controls: 0 for no effect and ±100 for the full control effect
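Luminescence readout; reporter = integrated firefly luciferase in P. falciparum. RBC culture at 2% hematocrit, 0.1% parasitemia final, 37 C/5% CO2; decreased signal taken as growth inhibition.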
Shiga inhibitor: inhibitors of Shiga toxin in Vero cells; Vero cells, Shiga toxin protein synthesis inhibition reporter; inhibition, % at 38.7 µM; 290,000 tested, 9.2% active; in the data active = inhibition mostly above about 28%, no sharp cut-off; inactive = mostly below about 43%; note: 0% is about no effect
Cycloheximide cs: affects cycloheximide protein synthesis inhibition readout, counter-screen; cell reporter, cycloheximide protein synthesis inhibition counterscreen; max response, %; 300,000 tested, 12% active; in the data active = max response mostly above about 13%, no sharp cut-off; inactive = mostly below about 14%; note: read at 38.3 µM for the half of the compounds with a filed dose; 0% is about no effect
* = called active by the depositor; i = inactive; ? = inconclusive; · = no result given; [ ] = remark or other dose. Unless noted, calls come from the whole dose curve; as a rule, active = well fitted inhibition curve with a large enough effect; inconclusive = small, poorly fitted or top-dose-only effect, or another doubt; inactive = no such curve, though single readings can be large or run the other way.

SMILES | Pf growth 96h | SARS PLpro yeast | NS1 function inh | Pf growth 48h | Shiga inhibitor | Cycloheximide cs
c1ccc(CNc2ncnc3c2cnn3Cc2ccccc2)cc1 | ? | -13% | -29% | ? | -5 | -3
COC(=O)CCSCc1cn2cc(Cl)ccc2n1 | 18% | -1% | 4% | 15% | 23 | 16*
CCOc1ccc(Cl)cc1C(c1c(C)[nH][nH]c1=O)c1c(C)[nH][nH]c1=O | -8% | -2% | 20% | 10% | -13 | 1
O=C(OCc1ccc(F)cc1)c1ccc2ccccc2n1 | 0% | -1% | · | 18% | 46* | 25*
Cc1nnc2n(c1=O)N=C(c1ccc(Cl)cc1)CS2 | 6% | 27% | ? | 90% | 25 | 21
C=C1C(=O)[C@@]23[C@H](O)C[C@@H]4C(C)(C)CC[C@H](O)[C@]4(C)[C@@H]2C[C@H](O)[C@@H]1[C@H]3O | 4.1µM* | 4% | 4% | 9.3µM* | 12 | -1
CCOC(=O)N1CCC(N2CCCC(C(=O)c3cccc(OC(C)C)c3)C2)CC1 (stereo not drawn) | ? | 3% | -1% | ? | -8 | -1
Cn1c(=O)c2c(nc(NCCc3ccccc3)n2Cc2ccc(F)cc2)n(C)c1=O | ? | -10% | -101% | 12µM* | -13 | 8
O=C(C1CC1)N1CCc2cc(S(=O)(=O)N3CCOCC3)ccc21 | 21% | 4% | 0% | 10% | -14 | -3
CN=c1scc(C)n1/N=C/c1ccc(O)cc1O | -25% | -15% | -99% | 108% | 30* | 25*
O=C(Cc1cccc2ccccc12)NCC(=O)Nc1ccccc1F | 42% | 22% | 0% | -9% | 9 | -2
COc1ccccc1C1(CC(=O)N2CCCCC2)CCOC(C(C)C)C1 (stereo not drawn) | 15µM* | 0% | 0% | · | -7 | -5
Cn1c(=O)c2c(nc(CN3CCc4ccccc4C3)n2Cc2ccccc2)n(C)c1=O | 12µM* | -1% | -50% | 13µM* | -4 | -4
Cc1ccc(C)c(N(CC(=O)Nc2ccccc2C(=O)NCc2ccco2)S(=O)(=O)c2ccccc2)c1 | 155% | 4% | ? | 12µM* | 10 | 0
CCN(c1ccccc1)S(=O)(=O)c1ccc2c(c1)N(C(C)=O)CCO2 | ? | 4% | -4% | 19% | -6 | -3
CCc1ccccc1N(CC(=O)NC1CCCCC1)C(=O)CNC(=O)c1ccco1 | 6% | 2% | -6% | -21% | -6 | -5
COc1cccc(OCc2nnc(SC)n2C)c1 | 51% | 2% | -74% | 91% | 45 | 32*
O=C(OCC(=O)c1ccc(Cl)s1)c1cnccn1 | 34% | -6% | -1% | 9% | -2 | 1
Fc1ccc(OCc2nc(-c3ccncc3)n[nH]2)cc1 | 1% | -1% | -1% | 6% | 13 | -4
Cc1ccc(OCc2cc(C(=O)NC(C)Cc3cccc(C)n3)no2)cn1 (stereo not drawn) | 43% | -2% | 8% | -2% | 24 | -2
COc1ccc2c(c1OC)C(=O)OC2Nc1nc(-c2cc3ccccc3oc2=O)cs1 (stereo not drawn) | i | -67% | -11% | 127% | 68* | 59*
CCOC(=O)N1CCN(C(=O)CSCc2ccccc2)CC1 | ? | 0% | 9% | 57% | 22 | 35*
CC(C)CC(=O)Nc1ccc(S(=O)(=O)N2CCCC2)cc1 | ? | -1% | 4% | -2% | -6 | -1
COc1cccc(/C=N/NC(=S)Nc2cccc(C(=O)O)c2)c1 | ? | 0% | · | 442% | 95* | 36*
c1ccc(Nc2ccccn2)cc1 | · | 1% | -1% | 23% | 4 | 17*
SMILES | Pf growth 96h | SARS PLpro yeast | NS1 function inh | Pf growth 48h | Shiga inhibitor | Cycloheximide cs
O=c1cc(-c2ccccc2)[nH]n2cnnc12 | 26% | 2% | 6% | 0%[0.00184 µM] | 14 | 5
Cn1c(=O)c(C=Nc2ccccc2)c(O)c2ccccc21 | 3% | -4% | -52% | ? | 1 | 13
O=C(Cc1ccc(F)cc1)NCCc1ccccc1 | ? | 2% | -1% | · | -8 | 3
COC(=O)n1ccc(C(=O)Nc2ccccc2F)n1 | ? | -2% | 0% | 77% | 75 | 27*
CC1CCCN(C(=O)CNC(=O)c2ccco2)C1 (stereo not drawn) | 87% | 4% | 12% | 270% | 53* | 33*
O=C(CCc1ccc(S(=O)(=O)NCc2ccccc2)cc1)NCc1ccco1 | -27% | 14% | 4% | 0% | 21 | 1
Cc1cc(C)c(NS(=O)(=O)c2ccc3c(c2)NC(=O)CC(=O)N3)c(C)c1 | ? | 20% | 17% | 5% | -1 | -3
Cc1ccc(C(=O)N/N=C/c2c[nH]c3ccccc23)o1 | -22% | 1% | -11% | 45% | 74* | 23*
Cc1ccnc(NCc2cc(C)ccc2O)c1 | -20% | -5% | -5% | ? | · | 19*
CCOC(=O)Nc1ccc2c(c1)N(CCCN(C)C)c1ccccc1CC2 | 13µM* | -16% | -14% | ? | 0 | -5
CCN1C(=O)[C@@H]2[C@@H](c3ccc(-c4ccc(Cl)c(Cl)c4)c(OC)c3)N3CCC[C@@]3(C(=O)OC)[C@@H]2C1=O | 0.83µM* | -7% | · | 5.2µM* | · | ·
CC(C)CCn1c(CN2CCN(C(=O)c3ccco3)CC2)nc2c1c(=O)n(C)c(=O)n2C | 6.6µM* | -2% | -15% | · | -8 | -3
CCc1nnc(NS(=O)(=O)c2ccc(N/C=C/C(=O)c3ccc(OC)cc3)cc2)s1 | ? | 1% | -2% | 36% | 86* | 51*
CC(C)(CO)NCC(O)Cn1cc(C=O)c2ccccc21 (stereo not drawn) | 36% | -2% | · | 2% | -12 | -3
CC(=O)Oc1ccc(C(=O)Nc2cccc3c2CCCC3)cc1 | 8% | 0% | -8% | 5% | 12 | 0
COc1cc2nc(SCc3ccc(C(F)(F)F)cc3)n(Cc3cccs3)c(=N)c2cc1OC | 0% | -2% | 14% | ? | -12 | -1
COc1ccccc1CNC(=O)C(NC(=O)c1ccc(C)cc1)C(C)C (stereo not drawn) | ? | -2% | · | 3% | -13 | -2
CCOC(=O)c1sc2nccc(N(C)C)c2c1N=CNOC | -95% | 4% | -15% | · | -19 | -5
O=C(COC(=O)C1CCCCC1)Nc1cccc(F)c1 | · | -14% | · | · | · | ·
Cc1ccc(/C=N/NC(=O)C2CC(=O)N(c3ccccc3)C2)s1 (stereo not drawn) | 93% | 2% | -10% | 12% | -2 | 8
O=C(Cc1ccc(Cl)cc1)Nc1ccc(SC(F)F)cc1 | -95% | -25% | -1% | -63% | 13* | 45*
CSc1ccc(CN(C)C(=O)c2cccc(S(=O)(=O)N3CCN(Cc4ccccc4)CC3)c2)cc1 | ? | -7% | · | ? | · | ·
CCOc1ccc(NC(=O)CN(C)c2nnnn2-c2ccccc2)cc1OCC | -10% | -1% | -4% | 3% | -4 | -2
COc1ccc(-n2nnnc2SCC(=O)Nc2ccc3c(c2)OCCO3)c(OC)c1 | ? | -3% | -18% | 16% | 74* | 46*
Cc1cc(=O)oc(C)c1C(=O)OCC(=O)c1ccc(Br)cc1 | ? | -26% | 1% | -20% | 70* | 24*
